Hits are enriched below; roughly 6.8% of the tested compounds scored in any of these assays.
Abs 340nm: compounds absorbing at 340 nm; compound absorbance at 340 nm, fold over control; fold change at 10 µM; 65,000 tested, under 10 active;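 active = at 10 µM dose, initial 340 nm absorbance at least 2 fold that of control wells; inactive = change under 2 fold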;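 note: initial absorbance extrapolated from kinetic A340 decline of NADH oxidation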
Spn DPM-DC inh: S. pneumoniae DPM-DC inhibition. 0.49% of 65,000 active. purified DPM-DC, PK/LDH coupled NADH fluorescence. calls only at 10 µM;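 active = the 320 compounds with the highest percent inhibition in the single-dose primary screen, excluding strongly autofluorescent ones, cut at about 32% in these data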;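 note: kinetic rate of NADH fluorescence loss reporting ADP formed by the decarboxylase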
PMK inhibit: blocks S. pneumoniae phosphomevalonate kinase | purified PMK, PK/LDH-coupled NADH absorbance 340 nm | inhibition, % at 10 µM | 0.49% of 65,000 active;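 active = top-ranked compounds by inhibition in the single 10 µM screen, taking a fixed number of the strongest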;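 note: 0% = full reaction with DMSO carrier and 100% = background rate without enzyme reaction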
NADH coupling: inhibition of NAD/NADH coupling enzymes, library profiling; coupled PK/LDH NADH assays, four targets; 0.02% of 65,000 active; IC50, µM (highest dose often 10 µM), for inactives: top-dose inhibition;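 active = single-dose screening hits from any of four coupled enzyme assays that gave an IC50 when retested across doses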;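 note: the DPM-DC format reads NADH fluorescence rather than 340 nm absorbance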
MK inhibit: blocks S. pneumoniae mevalonate kinase; purified MK, PK/LDH-coupled NADH absorbance 340 nm; 0.48% of 65,000 active; inhibition, % at 10 µM;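 active = ranked among the strongest by inhibition in the single 10 µM screen, a fixed top-ranked set picked for dose follow-up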
Autofluor 339: intrinsic fluorescence of library compounds, ex339/em460 – biochemical, MLSMR library, data from DPM-DC assay, artefact control, profiling panel; compound autofluorescence, ex339/em460 nm, NADH buffer; active compounds read high; 1 = no-compound wells, NADH background; fluorescence fold increase at 10 µM; 5.5% of 65,000 active;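 active = at 10 µM, mean starting fluorescence two-fold or more over control wells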;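 note: signal is the first read of a kinetic run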
An asterisk follows results filed as active; i = inactive; nt = not tested or not shown; + = active, no number; [ ] = another dose, or the depositor's remark.

SMILES | Abs 340nm | Spn DPM-DC inh | PMK inhibit | NADH coupling | MK inhibit | Autofluor 339
COc1ccc(Cn2nnnc2C(c2cc(OC)ccc2OC)N2CCC(C(N)=O)CC2)cc1 (stereo not given) | 1 | i | 15 | 6% | 0 | 1
COc1c(N2CCNC(C)C2)c(F)cc2c(=O)c(C(=O)O)cn(C3CC3)c12 (stereo not given) | 1.1 | nt | 12 | 7% | 1 | 3.9*
COCCCNC(=O)c1cc2c(-c3ccc(Cl)cc3)nn(C)c2s1 | 1.1 | nt | 0 | 1% | 1 | 2.2*
COc1ccc2[nH]cc(C(=O)N3CCCCC3)c(=O)c2c1 | 1.1 | i | 2 | 5% | 9 | 2.1*
CC(=O)Nc1cccc(NC(=O)c2c(-c3ccccc3Cl)noc2C)c1 | 1 | i | 4 | 4% | 7 | 1
O=C(Nc1cccc(-c2cn3cccnc3n2)c1)c1ccco1 | 1.1 | nt | 11 | 6% | 0 | 5.4*
Cc1noc(/C=C/N(C)C)c1S(=O)(=O)N1CCC(C(=O)O)CC1 | 1.3 | i | 11 | 10% | 13 | 0.98
COc1ccc(-c2nc3c(n2O)CCCC3=O)cc1OC | 1.1 | nt | 13 | 10% | 6 | 3.5*
O=C(Nc1nc(-c2cc3ccccc3oc2=O)cs1)c1ccco1 | 1.1 | nt | 0 | 0% | 0 | 2.1*
Cc1ccc(C2CC(c3ccc(C)cc3)n3nc(N)nc3N2)cc1 (stereo not given) | 0.99 | i | 0 | 4% | 8 | 1.6
CCOC(=O)Nc1oc2ccccc2c(=O)c1CN1CCOCC1 | 1 | i | 5 | 8% | 6 | 2.2*
NC(=O)c1ccc(-c2ncc(-c3ccccc3)o2)cc1 | 1.2 | nt | 18 | 11% | 3 | 2.1*
CCN(CC)C(=O)NC1CC2CCCC(C1)N2Cc1ccccc1 (stereo not given) | 0.98 | i | 27* | 11% | 6 | 1.1
CCOc1ccc2[nH]c(=O)c(CN(CCO)C(=O)CC)cc2c1 | 1.1 | i | 5 | 12% | 0 | 3.1*
COc1ccc(-c2nc(-c3ccncc3)no2)cc1OC | 1 | i | 13 | 5% | 0 | 1.1
COC(=O)Nc1c(C(=O)OC)cc(OC)c(OC)c1OC | 1 | i | 12 | 7% | 8 | 1.2
COc1cc2c(C#N)c(N3CCc4ccccc4C3)nc(N)c2c(N)n1 | 1 | nt | 0 | 0% | 0 | 2.2*
COC(=O)c1sc(NC(=O)Cc2cccs2)nc1C | 1 | i | 0 | 6% | 17 | 1.1
O=c1c2ccccc2nc2n1CC/C2=C/N1CCN(c2cccc(C(F)(F)F)c2)CC1 | 1.1 | i | 7 | 3% | 3 | 1
O=c1c(-c2nc3ccccc3o2)c2oc3ccccc3n2c2ccccc12 | 1.1 | nt | 7 | 4% | 0 | 5*
Cc1ccc(-c2cc(-c3ccc(Cl)cc3)c(C#N)c(N)n2)o1 | 1 | nt | 0 | 7% | 13 | 3.8*
COC(=O)c1ccc(C(=O)OC)c(NS(C)(=O)=O)c1 | 1 | i | 0 | 5% | 13 | 1.2
Cc1cc2c(cc1C)NC(CC(=O)NCc1ccccc1)C(=O)N2 (stereo not given) | 1.2 | nt | 0 | 0% | 0 | 2.1*
COCCOC(=O)C1=C(C)NC2=C(C(=O)CC(C)(C)C2)C1c1cccnc1 (stereo not given) | 1.1 | nt | 11 | 11% | 11 | 3.8*
C(=C\c1ccccc1)/CSc1nnc(-c2cccnc2)o1 | 1 | i | 0 | 0% | 0 | 1.1
SMILES | Abs 340nm | Spn DPM-DC inh | PMK inhibit | NADH coupling | MK inhibit | Autofluor 339
Cc1ccc(C2C(C(=O)c3sc(C)nc3C)=C(O)C(=O)N2CCCN(C)C)o1 (stereo not given) | 1.1 | i | 10 | 7% | 10 | 1
Cc1ccc(-c2noc(CCC(=O)NCCN3CCOCC3)n2)cc1 | 0.97 | i | 14 | 10% | 11 | 0.98
COc1ccc(-c2cc(=O)oc3c(C)c(OCc4nn[nH]n4)ccc23)cc1 | 1.2 | i | 7 | 3% | 0 | 1.7
CC1CCCC(NC(=O)CCn2c(=O)oc3ccccc32)C1C (stereo not given) | 0.99 | i | 18 | 8% | 7 | 1.1
COc1cccc2[nH]c3c(N4CCCC(C)C4)ncnc3c12 (stereo not given) | 1.1 | nt | 10 | 10% | 9 | 3.4*
CCOC(=O)c1cnn2c(C(F)(F)F)cc(-c3cn(C)nc3C)nc12 | 1.2 | nt | 8 | 11% | 13 | 3.7*
Cc1cccc(NC(=O)c2cnc3sccn3c2=O)n1 | 1.1 | i | 0 | 8% | + | 0.97
Cc1ccc(-c2cc(-c3nnc(SCC(=O)N(C)CCC#N)n3N)c3ccccc3n2)cc1 | 1.1 | nt | 10 | 9% | 8 | 4.2*
Cn1c(C(=O)NCCCN2CCN(c3ccc(F)cc3)CC2)cc2c(=O)n(C)c3ccccc3c21 | 0.99 | i | 9 | 2% | 7 | 1.1
CC(=O)N1CCc2cc3nc(C)cc(C)c3cc21 | 1.1 | nt | 15 | 9% | 3 | 4.1*
CCN(CC)CCN1C(=O)c2ccccc2NC1c1cccc(F)c1 (stereo not given) | 1 | nt | 10 | 9% | 7 | 2.1*
CCCOc1ccccc1-c1nc2c([nH]1)c(=O)[nH]c(=O)n2C | 1.1 | nt | 5 | 4% | 2 | 3.7*
O=c1oc2ccc3ccccc3c2cc1-c1nnc(-c2ccccc2)o1 | 1.1 | nt | 5 | 12% | 19 | 4.3*
COc1ccc(-c2nc(N3CCOCC3)nc3n[nH]c(N)c23)cc1 | 1.1 | i | 0 | 7% | 10 | 0.89
COC(=O)c1ccc(C)c(NS(=O)(=O)c2ccc(OC)cc2)c1 | 1 | i | 16 | 6% | 3 | 1.1
CCCCn1c(CNC(C)=O)nc2ccccc21 | 1 | i | 5 | 2% | 0 | 1.1
Cc1ccc2c(COC(=O)c3cnc(C)cn3)cc(=O)oc2c1 | 1.1 | i | 9 | 3% | 1 | 1.1
O=C(NCC1CCCO1)c1coc2nc3ccccc3nc12 (stereo not given) | 1.1 | + | 14 | 16% | 2 | 2.5*
COc1ccc(-n2nc3cc(C)c(NC(=O)CC(C)C)cc3n2)cc1 | 1.1 | nt | 7 | 6% | 5 | 2.1*
COc1cc2ccccc2cc1-c1nnc(COc2ccccc2)o1 | 1 | i | 9 | 8% | 3 | 1.7
Cc1csc(NC(=O)c2ccccc2O)n1 | 1 | nt | 7 | 7% | 6 | 3.9*
C/C(=N\O)c1c(C)c2ccccc2n1C | 1 | i | 10 | 4% | 1 | 1.1
COCCn1c(N)c(C(=O)NCC2CCCO2)c2nc3ccccc3nc21 (stereo not given) | 1.1 | nt | 3 | 7% | 11 | 2.4*
Cc1cccc(OCc2nc(C#N)c(NCCN(C)C)o2)c1 | 0.97 | i | 9 | 2% | 8 | 1
